± gives the standard deviation of the averaged measurements.
System: Listeria monocytogenes 10403S
Assay: growth inhibition relative to ceftriaxone-alone control; higher = stronger potentiation of ceftriaxone growth inhibition
Conditions: 10 µM; ceftriaxone 1 ug/ml; 12 h
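Note: End-point A600 read in BHI broth at 37 °C with 2% DMSO, inhibition computed as (1 − OD with compound plus ceftriaxone ÷ OD with ceftriaxone only) × 100.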

SMILES	growth inhibition
COc1cc2ncnc(Nc3ccc(O)c(Br)c3)c2cc1OC	13.4 ± 5.2%
CCS(=O)(=O)c1cccc(-c2cc(C(=O)NC3CCN(C)CC3)c(C)c3[nH]c4ncc(C)cc4c23)c1	31.1 ± 6.9%
CCc1ccc(Oc2nccc(-c3c(-c4ccc(F)cc4)ncn3C3CCNCC3)n2)cc1	1.75 ± 23%
C[C@@H]1CN(CC(=O)Nc2ccc3c(c2)Cc2cccc(-c4cc(=O)cc(N5CCOCC5)o4)c2S3)C[C@H](C)O1	27.5 ± 4.1%
CNC(=O)c1cc(Oc2ccc(NC(=O)Nc3ccc(Cl)c(C(F)(F)F)c3)c(F)c2)ccn1 [Regorafenib (BAY 73-4506)]	85.5 ± 3.7%
Cc1ccc(Nc2ccnc(Nc3cccc(C(N)=O)c3)n2)cc1O	-4.84 ± 3.2%
CC1=C(C(=O)Nc2ccc3[nH]ncc3c2)C(c2ccc(F)cc2)N=C(c2ccc(C(F)(F)F)nc2)N1 (stereo not drawn)	4.07 ± 7.3%
N#Cc1cccc(Nc2nccc(-c3cnn4ncccc34)n2)c1	-0.568 ± 0.54%
CCc1cc(Nc2nccc(-c3c(-c4ccc(OC)c(C(=O)Nc5c(F)cccc5F)c4)nc4ccccn34)n2)c(OC)cc1N1CCC(N2CCN(S(C)(=O)=O)CC2)CC1	24.5 ± 8%
COc1cc2ncnc(Nc3cccc(Br)c3)c2cc1OC	36.1 ± 16%
Cc1ccc(NC(=O)c2ccc(CN3CCN(C)CC3)cc2)cc1Nc1nccc(-c2cccnc2)n1 [Imatinib (Gleevec)]	16.3 ± 4.7%
CC(=O)Nc1nc(C)c(-c2ccc(Cl)c(S(=O)(=O)NCCO)c2)s1	29.5 ± 2%
CC(=O)NCC(=O)N1[C@@H]2CC[C@H]1c1ccc(Nc3ncc(C(F)(F)F)c(NC4CCC4)n3)cc12	52 ± 46%
